Measurements: PubChem BioAssay (NCI)
About 79,000 compounds went through this panel and 15% of them were active in at least one assay; those are over-represented in the sample as a whole. Cut-off read from the data, not from the text of the source: active = growth inhibition above about 70%; inactive = the rest.

Experiments:
[1] = NCI Yeast Anticancer Drug Screen. Data for the rad50 strain (AID 155);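 note: 0% = growth of vehicle-only cultures of the same strain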; conditions: S. cerevisiae rad50 strain growth inhibition; at 50.0 µM; hits give high values
How it was run: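 Relative growth inhibition (compound vs vehicle) was measured in yeast with a defined repair-gene alteration.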

[2] = NCI Yeast Anticancer Drug Screen. Data for the mec2-1 strain (AID 157); conditions: S. cerevisiae mec2-1 strain, at 50.0 µM, hits give high values
How it was run: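 Readout is yeast growth inhibition, normalised to vehicle-treated controls, in the mec2-1 strain exposed to compound.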

[3] = NCI Yeast Anticancer Drug Screen. Data for the sgs1 mgt1 strain (AID 161);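 note: 0% = growth of cultures given vehicle only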; conditions: S. cerevisiae sgs1 mgt1 strain, at 50.0 µM, hits give high values
How it was run: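 Yeast cells carrying a defined DNA-repair defect were exposed to test compounds. Growth inhibition was measured relative to vehicle-treated controls.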

[4] = NCI Yeast Anticancer Drug Screen. Data for the cln2 rad14 strain (AID 165);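 note: 0% = growth equal to vehicle treated cultures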; conditions: S. cerevisiae cln2 rad14 strain, at 50.0 µM, hits give high values
How it was run: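 Relative to vehicle controls, growth inhibition of compound-treated cln2 rad14 yeast was recorded.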

[5] = NCI Yeast Anticancer Drug Screen. Data for the bub3 strain (AID 167); conditions: S. cerevisiae bub3 mutant strain, at 50.0 µM, hits give high values
How it was run: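 Screening used yeast with an engineered genetic alteration affecting cell cycle control. Compound-exposed cultures were compared with vehicle cultures, and reduced growth was taken as inhibition.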

[6] = NCI Yeast Anticancer Drug Screen. Data for the mlh1 rad18 strain (AID 175); conditions: S. cerevisiae mlh1 rad18 strain growth inhibition; at 50.0 µM; hits give high values
How it was run: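 Test agents were incubated with a yeast strain of defined genotype (DNA damage repair defect). Inhibition of growth was derived by comparison with vehicle-exposed cultures.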

Measured: growth inhibition

O=C(/C=C\c1ccccc1)OCC(=O)c1ccc(-c2ccccc2)cc1
inactive: [1] -20.1% | [2] -2.3% | [3] 1.9% | [4] -34.3% | [5] 1.1% | [6] 4.4%

NCCCC(N)C(=O)O (configuration not stated)
inactive: [1] -16.9% | [2] -17.4% | [3] -33.5% | [4] -12.7% | [5] -42.6% | [6] -19.7%

CC(=O)NNc1nc(C)c(C(/C=C/c2ccc([N+](=O)[O-])cc2)=N/NC(N)=S)s1
inactive: [1] -8.6% | [2] -2.25% | [3] -10% | [4] -12.4% | [5] -7.2% | [6] 6.7%

Nc1ccccc1SC1CC(=O)N(c2ccc(Oc3ccc(Cl)cc3)cc2)C1=O (configuration not stated)
inactive: [1] 25.6% | [2] 12.2% | [3] 13.8% | [4] -12.2% | [5] -0.15% | [6] 2.55%

O=C(NCCCN1CCN(CCCNC(=O)Nc2ccc(Br)cc2)CC1)Nc1ccc(Br)cc1
inactive: [1] 27.7% | [2] 10.8% | [3] 38.4% | [4] 12.2% | [5] -1.5% | [6] 23.4%

CC(C)C1OCC(CO)([N+](=O)[O-])CO1 (configuration not stated)
inactive: [1] -45% | [2] -18.4% | [3] -21.8% | [4] -54.5% | [5] 1.35% | [6] -6.15%

Cc1ccc(N=c2oc3c(ccc4ccccc43)nc2Nc2ccc(C)cc2)cc1
inactive: [1] -33.5% | [2] -32.5% | [3] -46.2% | [4] -35.5% | [5] -32.8% | [6] -19%

CCCCCC(C)(C)O
inactive: [1] 7.6% | [2] -6.55% | [3] -3.9% | [4] -40.9% | [5] 4.75% | [6] -4.75%

CCCCOC(=O)/C(=C\c1cccc(OC)c1)NC(=O)c1ccccc1
inactive: [1] 15.8% | [2] 14.9% | [3] 28.5% | [4] 11.2% | [5] 58.2% | [6] 34.6%

CC(=O)C1CC(CCC2([N+](=O)[O-])CCC(C)(O)C(C(C)=O)C2)([N+](=O)[O-])CCC1(C)O (configuration not stated)
inactive: [1] 3.3% | [2] 5.05% | [3] 6.7% | [4] 2.6% | [5] 12.3% | [6] 20.6%

O=C(Nc1nc(C23CC4CC(CC(C4)C2)C3)cs1)c1cc2ccccc2oc1=O
inactive: [1] -1.45% | [2] -26.5% | [3] -3.45% | [4] -30.4% | [5] -23.9% | [6] -17.4%

OCc1nnn2c1CCC2
inactive: [1] 4.95% | [2] 0.05% | [3] -2.15% | [4] 11.4% | [5] 10.4% | [6] -6.25%

Nc1ncc2ncn(CCO)c2n1
inactive: [1] -22.1% | [2] -15.4% | [3] 23.1% | [4] 1.95% | [5] -6.85% | [6] 3.7%

O=C(CCCn1cnc([N+](=O)[O-])n1)NCCn1ccnc1[N+](=O)[O-]
inactive: [1] -3.1% | [2] -7.3% | [3] -10.3% | [4] -5.1% | [5] -13.6% | [6] -26.3%

Cc1ccc(C(=O)c2ccccc2C(=O)O)cc1C
inactive: [1] 4.35% | [2] -4.35% | [3] -17.9% | [4] -18.4% | [5] 9.2% | [6] -18.6%

COc1cccc(Cc2c3cc(OC)ccc3cc[n+]2C)c1
inactive: [1] 33.3% | [2] 10.8% | [3] 34.2% | [4] 27.7% | [5] 59% | [6] 52.7%

O=C1C=C2CCCCCCCCC(C1)C2 (configuration not stated)
inactive: [1] -1.85% | [2] -9.85% | [3] -5.45% | [4] -18.8% | [5] 12.4% | [6] 0.1%

O=S(=O)(O)c1ccc(-c2nc3ccccc3[nH]2)cc1
inactive: [1] 1.6% | [2] 8.5% | [3] 4.65% | [4] 6% | [5] 28.2% | [6] -18.9%

N/N=C1/C=Cc2cccc3cccc1c23
inactive: [1] 19.3% | [2] -37.2% | [3] 15.3% | [4] 30.2% | [5] 16.2% | [6] 38.4%

CCOC(=O)CCC(=O)OCC
inactive: [1] 21.6% | [2] 7.05% | [3] 0% | [4] 16.9% | [5] 9.85% | [6] 10.6%

O=c1[nH]c2cc(Cl)ccc2nc1/C=C(\O)c1cccc2ccccc12
inactive: [1] 40.9% | [2] 15.2% | [3] 28.6% | [4] 17% | [5] 15.1% | [6] 35%

CCOC(=O)C/C(C(=O)O)=C(\C)c1ccc2ccccc2c1
inactive: [1] -10.4% | [2] 18.1% | [3] 20.9% | [4] 1.15% | [5] -2.25% | [6] -0.85%

COc1nc2ccccc2nc1OC
inactive: [1] -14.1% | [2] -8.75% | [3] -5.5% | [4] -14.8% | [5] 4.45% | [6] 4%

CCCCS/C=C1\CC2OC(=O)C3(C)CCCC(C)(C1=O)C23 (configuration not stated)
inactive: [1] -1.85% | [2] 15.2% | [3] 8.15% | [4] -3% | [5] 11.5% | [6] 26.6%

COc1ccc(-c2c3c(n(C4OC(COC(C)=O)C(OC(C)=O)C(OC(C)=O)C4OC(C)=O)c(=S)c2C#N)CCC3)cc1 (configuration not stated)
inactive: [1] 28.8% | [2] 35% | [3] 43.3% | [4] 32% | [5] 46.8% | [6] 20.9%

COC(=O)C1(OC)C(=O)NC2=C1C(=O)c1ccccc1C2=O (configuration not stated)
inactive: [1] -12.1% | [2] -13% | [3] -4.1% | [4] -18.8% | [5] 9.3% | [6] 4.8%

CC(C)C1=CC(=Nc2ccc(N(C)C)cc2)C=CC1=O
inactive: [1] -1.35% | [2] 6.4% | [3] 9.5% | [4] -29.2% | [5] 18% | [6] -13.1%

CC1(C)OCN(c2ccc(Cl)cc2)Cn2c1nc1ccccc12
inactive: [1] -6.65% | [2] 8.2% | [3] -22.8% | [4] 2.5% | [5] -25.9% | [6] -9.25%

NC1C(=O)Nc2ccccc21 (configuration not stated)
inactive: [1] 1.85% | [2] 5.95% | [3] -5.75% | [4] -1.05% | [5] 8.35% | [6] 4.95%

COC1O[C@H]2CCN(C(=O)OCc3ccccc3)[C@H]2[C@H]1OCc1ccccc1 (some centres not stated)
inactive: [1] 19.8% | [2] -11.6% | [3] 20.2% | [4] 4.05% | [5] 28.6% | [6] 44.5%

C[C@]12CC[C@@H]3c4ccc(O)cc4CC[C@H]3[C@@H]1CC[C@@H]2OP(=O)(O)O
inactive: [1] -0.15% | [2] -9.95% | [3] -37.1% | [4] -27.4% | [5] -6.45% | [6] -16.6%

COc1cc2c(cc1C/C=C/c1ccccc1)OCO2
inactive: [1] -11.4% | [2] -15.9% | [3] -0.9% | [4] -9.5% | [5] 17.1% | [6] -6.4%

c1ccc(C2(c3ccccc3)SC2(c2ccccc2)c2ccccc2)cc1
inactive: [1] -13.9% | [2] -7.75% | [3] -11.1% | [4] -24.1% | [5] 2.15% | [6] -6.65%

CCOC(CN/C(=C/c1ccc2ccccc2[n+]1C)SC)OCC
inactive: [1] -10.8% | [2] 9.15% | [3] -8.4% | [4] -12.1% | [5] -32.8% | [6] -8.2%

CCN(CC)CCOC(=O)COc1ccc(Cc2ccccc2)cc1
inactive: [1] 14.7% | [2] 3.55% | [3] 14.3% | [4] 15.6% | [5] -9.4% | [6] 11.3%

CCOC(=O)c1c(Br)c(-c2ccc([N+](=O)[O-])cc2)c(Br)n1C
inactive: [1] 11.4% | [2] -7.4% | [3] -0.15% | [4] -0.15% | [5] -2.1% | [6] -5.2%

CC(=O)Oc1cccc(O)c1
inactive: [1] -1.55% | [2] -3.65% | [3] -15.2% | [4] -22.5% | [5] -4.15% | [6] 3%

Cc1cc(NS(=O)(=O)c2ccc(NC(NC(=O)C(C(F)(F)F)C(F)(F)F)(C(F)(F)F)C(F)(F)F)cc2)no1
inactive: [1] 1.4% | [2] -18.1% | [3] -24.9% | [4] -8.4% | [5] 10.6% | [6] 0.55%

CCOC(=O)C(C(=O)CC)=P(c1ccccc1)(c1ccccc1)c1ccccc1
inactive: [1] 3.35% | [2] 17.4% | [3] -20.1% | [4] -9.4% | [5] -9.9% | [6] 23.2%

CCC(=O)Oc1ccc(C(OC(=O)CC)OC(=O)CC)cc1OC
inactive: [1] -9.1% | [2] -9.1% | [3] 11.8% | [4] -20.2% | [5] 9.45% | [6] 8.05%

O=C(CSc1nnc(Cc2ccccc2)o1)Nc1ccc([N+](=O)[O-])cc1
inactive: [1] 11.2% | [2] 15.1% | [3] 5.65% | [4] 10.5% | [5] 19% | [6] -7.15%

COc1ccc2c(c1)OCCN(C)OC2c1ccccc1 (configuration not stated)
inactive: [1] -7.65% | [2] -4.6% | [3] -10.2% | [4] 0.5% | [5] 11.1% | [6] -1.5%
